From PubChem BioAssay AID1259313 (Sanford-Burnham Center for Chemical Genomics, 2017) come the findings set out here.

Several values for one entry are separate records, joined by “and”; a condition that tells them apart may be missing. Equal entries are not always repeated. About 8,500 (2.5%) of roughly 340,000 compounds were called active. The sample holds actives, similar compounds and a random draw of the others, so the mix is not that of the screen.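 How the source made its calls: active means melting temperature shift of at least 10% of the positive control shift, at one fixed dose; inactive means the rest.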

For the assay, the system named is Glutamate receptor ionotropic, NMDA 3A (GRIN3A) ligand-binding domain. Put plainly: NR3A LBD thermal stabilization by compounds – biophysical, differential scanning fluorimetry, uHTS, primary screen (AID 1259313). To be noted: at 25 µM, active compounds read high, 0% = protein alone, 100% = glycine-bound protein.
Take `O=C(OCC(=O)N1CCc2ccccc21)c1ccc([N+](=O)[O-])cc1`: the Tm shift relative to glycine control is 1% (inactive).
As for `O=C(O)/C=C\C(=O)Nc1ccc(OCc2ccccc2)cc1`, the Tm shift relative to glycine control was -0.88% (inactive).
For `CCOc1ccc(NC(=O)Nc2cc(C)ccc2OC)cc1`, the Tm shift relative to glycine control is -2.2% (inactive).
On to `C/C(=N\NS(=O)(=O)c1ccccc1)c1c(O)cc(C)oc1=O`, for which the Tm shift relative to glycine control was 5.22% (inactive).
For the compound `O=C(CC1C(=O)NCCN1CC(c1ccccc1)c1ccccc1)NCC1CCOCC1` (stereo not given), the Tm shift relative to glycine control is 3.8% (inactive).
With `O=C(Nc1ccc(NC(=O)c2ccc3c(c2)OCO3)cc1)c1cccc(Cl)c1` the figure was 4.36% (inactive); with `COc1cccc(NC(=O)CSc2nnc(-c3cccnc3)o2)c1`, -0.43% (inactive); with `Cc1c(CC(=O)N2CCN(C(=O)C3COc4ccccc4O3)CC2)c(=O)oc2c(O)c(O)ccc12` (stereo not given), 1.85% (inactive).
For `COc1cccc(CNC(=O)c2nnn(CC(=O)Nc3cc(C)ccc3C)c2N)c1`, the Tm shift relative to glycine control is 11.9% (active).
For `O=C(CSc1nn(-c2ccc(F)cc2)c(=S)s1)NC1CCS(=O)(=O)C1` (stereo not given), the Tm shift relative to glycine control was -1.94% (inactive).
Turning to `CC1=NN(C(C)C)C(=O)C1`, the Tm shift relative to glycine control is -0.17% (inactive).
The value for `CS(=O)(=O)c1sc(C(=O)NC(=S)Nc2ccc(OC(F)(F)F)cc2)c2c1C=CCC2` was 11.4% (active); that for `NCCN1CCN2C(=O)CN(C(=O)c3ccccc3)CC12` (stereo not given) was -1.42% (inactive).
As for `COc1ccc(Br)cc1CN(C)CC(=O)Nc1cc(Cl)cc(Cl)c1`, the Tm shift relative to glycine control was -14.8% (inactive).
With `COc1cc(CN(C)Cc2nc3cc(C(F)(F)F)ccc3c(=O)[nH]2)ccc1OC(F)F`, the Tm shift relative to glycine control is 0.52% (inactive).
On to `COc1cc(/C=N/NC(=O)CCc2n[nH]c(=O)[nH]c2=O)ccc1O`, for which the Tm shift relative to glycine control was 0.39% (inactive).
As for `COc1ccccc1C(=O)NC(=O)COC(=O)C1CC1`, the Tm shift relative to glycine control was -1.81% (inactive).
`Nc1cccc(S(=O)(=O)Nc2ccc(SC(F)F)cc2)c1`: the Tm shift relative to glycine control was -8.52% (inactive).
Consider `Cc1c(CC(=O)NCC(=O)NCC(=O)O)c(=O)oc2cc3oc4c(c3cc12)CCCC4`, for which the Tm shift relative to glycine control is 31.7% (active).
Regarding `CCN(CC)c1ccc(C(=O)N/N=C(\C)c2cccc(OC)c2)cc1`, the Tm shift relative to glycine control was 2.58% (inactive).
The value for `O=C(CN1C2CCC1CC(NC(=O)C1CC1)C2)NCc1ccccc1` (stereo not given) was -0.34% (inactive); that for `Cc1ccc(N2C(=O)C(CC(=O)Nc3cccc(F)c3)N(CCc3ccncc3)C2=O)cc1` (stereo not given) was 0.4% (inactive).
As to `CCOc1ccc(NC(=O)c2cc(C)nc3ccccc23)cc1`, the Tm shift relative to glycine control was -0.84% (inactive).
Turning to `COc1ccc(/C=C/c2nnc(NC(=O)C(C)C)s2)cc1`, the Tm shift relative to glycine control was 6.05% (inactive).
`CN(C)S(=O)(=O)c1ccc(NC(=O)COC(=O)c2n[nH]c3ccccc23)cc1`: the Tm shift relative to glycine control is -2.54% (inactive).
As for `COc1ccc(CC(=O)NCc2nnc(SCC(=O)Nc3nccs3)n2C)cc1`, the Tm shift relative to glycine control is 0.45% (inactive).
In the case of `Oc1[nH]c2ccc(Br)cc2c1N=Nc1nn[nH]n1`, the Tm shift relative to glycine control was 4.42% (inactive).
For `CCOc1cc(/C=N/O)ccc1OCc1ccccc1F`, the Tm shift relative to glycine control was -0.35% (inactive).
With `CC(C)(C)NC(=O)NC(=O)COC(=O)C1c2ccccc2Oc2ccccc21`, the Tm shift relative to glycine control was -5.02% (inactive).
With `CCOC(=O)c1ccc(NC(=O)c2nc[nH]c2C(=O)NCc2ccccc2)cc1` the figure was -1.27% (inactive); with `O=C1/C(=C\c2ccc(O)cc2)CCC1CNc1ccc(Cl)cc1` (stereo not given), 21.3% (active); with `COc1ccc(-c2ccc3c(c2)C2CC3CCN2CCC#N)cc1` (stereo not given), 0.87% (inactive).
For the compound `O=C(NCCC1CCCCN1S(=O)(=O)c1cccs1)C(=O)Nc1ccc(F)cc1F` (stereo not given), the Tm shift relative to glycine control is 1.11% (inactive).
Regarding `CCOC(=O)c1cc2cc(-c3c(C(=O)OCC)oc4cc(O)cc(O)c4c3=O)ccc2o1`, the Tm shift relative to glycine control is 22.4% (active).
With `N#CCC(=O)N/N=C/c1cn(Cc2ccc3ccccc3c2)c2ccccc12` the figure was 8.21% (inactive); with `C=CCn1c(P(C)(=O)O)nc2ccccc21`, -0.35% (inactive) and 1.55% (inactive); with `COc1ccc2[nH]cc(/C=C(/C#N)S(=O)(=O)c3ccccc3)c2c1`, 13.2% (active).
Regarding `O=C(Nc1ccc(Cl)cc1)Nc1nnc(/C=C/c2ccccc2)s1`, the Tm shift relative to glycine control was 10.2% (active).
Take `COc1ccc2nc(Nc3nc4cc5c(cc4s3)OCCO5)sc2c1`: the Tm shift relative to glycine control is 12.4% (active).
Take `Cc1ccc(-c2c3c(=O)n(C)c(=O)n(C)c3cn2-c2ccccc2O)cc1`: the Tm shift relative to glycine control was 22.9% (active).
Take `CCc1cc(=O)oc2cc(C)cc(OC(C)C(=O)O)c12` (stereo not given): the Tm shift relative to glycine control is -0.34% (inactive).
The value for `COc1ccc2nc(Nc3nc(-c4cc5ccccc5oc4=O)cs3)sc2c1` was 24.7% (active); that for `O=C(CN1CCN(S(=O)(=O)c2ccc(Br)cc2)CC1)Nc1ccccc1C(=O)c1ccccc1` was -0.96% (inactive); that for `Cc1ccc(NC(=S)Nc2ccc(F)cc2)cc1` was -4.68% (inactive).
With `Cc1ccc(/C=N/NC(=O)CN2CCN(Cc3ccccc3)CC2)s1` the figure was -1.47% (inactive).
The value for `C=C(C)COc1ccc(-c2ncncc2-c2ccc(OC)cc2)c(O)c1` was -1.75% (inactive); that for `CCCCOC(=O)Cn1c(=O)n(CC(=O)OCCCC)c2cc(C)ccc21` was 10.7% (active); that for `O=C(CCC(=O)c1cccs1)Nc1nc2ccccc2s1` was -1.65% (inactive).
For `O=C(O)CC/C(=C\c1cc2c(cc1Br)OCO2)c1nc2ccccc2s1`, the Tm shift relative to glycine control is -1.28% (inactive).
As to `COc1cccc(OC)c1C(=O)Nc1sc2c(c1C(N)=O)CCCC2`, the Tm shift relative to glycine control was -0.3% (inactive).
With `C[C@H](OC(=O)n1ccnc1)[C@@H]1O[C@@]2(C)CCC[C@@H]1O2`, the Tm shift relative to glycine control was -0.49% (inactive).
For `O=C(Nc1ccc(C2CC2(Cl)Cl)cc1)c1cccc([N+](=O)[O-])c1` (stereo not given), the Tm shift relative to glycine control was -0.36% (inactive).
In the case of `Cc1cc(C)cc(NC(=O)C(OC(=O)c2ccc(O)cc2)c2ccccc2)c1` (stereo not given), the Tm shift relative to glycine control was 10.5% (active).
With `c1ccc(CCc2ccccn2)cc1`, the Tm shift relative to glycine control is 1.84% (inactive).
Take `C/C(=N\N)c1c(-c2ccccc2)c2cc(Br)ccc2[nH]c1=O`: the Tm shift relative to glycine control was -2.09% (inactive).
For the compound `Cc1cccc(NC(=S)NC23CN4CN(CN(C4)C2)C3)c1`, the Tm shift relative to glycine control is -2.24% (inactive).
As to `Cc1cc(C)c(C(=O)CSc2nc(C)cc(=O)[nH]2)c(C)c1`, the Tm shift relative to glycine control is -3.2% (inactive).
The value for `Cc1ccc(S(=O)(=O)NC2(C(F)(F)F)NC(=O)N(CCc3ccccc3)C2=O)cc1` (stereo not given) was -0.75% (inactive); that for `Cc1cc(C)c(-c2csc(NC(=O)CCCc3nc4ccccc4c(=O)[nH]3)n2)c(C)c1` was -5.38% (inactive).
Consider `CN(C)Cc1c(O)ccc2occ(C(O)c3ccccc3)c12` (stereo not given), for which the Tm shift relative to glycine control was -0.8% (inactive).
